The results in this text go back to PubChem BioAssay (NCI).

Test systems include SR leukemia; RPMI-8226 leukemia; OVCAR-8 ovarian; OVCAR-5 ovarian; OVCAR-4 ovarian; SK-OV-3 ovarian; HS 578T breast; NCI/ADR-RES ovarian; T-47D breast; BT-549 breast; MDA-MB-435 melanoma; SW-620 colon; MCF7 breast; HCT-116 colon; HCC-2998 colon; KM12 colon; IGROV1 ovarian; OVCAR-3 ovarian.
Common to all, as to experiment: NCI-60 one-dose screen, 48 h (100 = growth as untreated, 0 = no growth, -100 = all killed)
Common to all, as to conditions: 10 µM unless noted

Molecules are shown by their SMILES. About 83,000 compounds went through this panel and 20% of them were active in at least one assay; those are over-represented in the sample as a whole.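 In brief: 96-well plates, 48 h treatment, single concentration, percent growth endpoint.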 Values without a mark were called inactive. Calls of active or inactive are those of the source. How the source made its calls: active means growth percent below 10; inactive means the rest.

`COc1cc(NC2=C(Cl)C(=O)c3nc(C)ccc3C2=O)cc(OC)c1`: the growth in the assay on SR leukemia was -3.19% (active); in the assay on RPMI-8226 leukemia, -39.7% (active); in the assay on OVCAR-8 ovarian, -0.815% (active); in the assay on OVCAR-5 ovarian, 22%; with OVCAR-4 ovarian, -93.3% (active); in the assay with SK-OV-3 ovarian, 93.8%. Further, the growth in the assay with HS 578T breast was -32.8% (active); with NCI/ADR-RES ovarian, -1.26% (active); with T-47D breast, -56% (active); with BT-549 breast, 24.1%; in the assay on MDA-MB-435 melanoma, -87.4% (active); in the assay on SW-620 colon it was -90.2% (active). Besides, the growth in the assay with MCF7 breast is -51.7% (active); with HCT-116 colon, -97.8% (active); in the assay with HCC-2998 colon, 14.4%; in the assay with KM12 colon it was 39.3%.
For `COc1ccc(N2CCN(C(=O)CSc3ccc(-c4nc5cc(C)c(C)cc5[nH]4)cn3)CC2)cc1`, the growth is 17.1% in the assay with RPMI-8226 leukemia; 56.4% with OVCAR-8 ovarian; 93.5% in the assay with OVCAR-5 ovarian; 37.6% with OVCAR-4 ovarian; 94.6% in the assay on SK-OV-3 ovarian; 68.2% with IGROV1 ovarian. Besides, the growth in the assay on OVCAR-3 ovarian is 80.4%; in the assay on HS 578T breast, 94.8%; in the assay on NCI/ADR-RES ovarian, 49.3%; with T-47D breast it was 21.5%; in the assay with BT-549 breast it was 32.9%; with MDA-MB-435 melanoma, 73.1%. Also, the growth with SW-620 colon is 85.5%; with MCF7 breast, 42.8%; with HCT-116 colon, 74.3%; in the assay with HCC-2998 colon, 94.2%; with KM12 colon, 53.2%.
In the case of `C#C[C@]1(O)CC[C@H]2[C@@H]3CC=C4c5sc(C6CCOCC6)nc5CC[C@]4(C)[C@H]3CC[C@@]21C`, the growth with SR leukemia was 58.6%; with OVCAR-8 ovarian, 83.8%; in the assay with OVCAR-5 ovarian, 88.6%; in the assay on OVCAR-4 ovarian, 89.7%; with SK-OV-3 ovarian, 104%; in the assay on OVCAR-3 ovarian, 94.2%. For the same molecule, the growth is 66.9% in the assay on HS 578T breast; 80.6% in the assay on NCI/ADR-RES ovarian; 57.8% in the assay on T-47D breast; 77.6% in the assay with BT-549 breast; 85.5% in the assay on SW-620 colon; 75.6% with MCF7 breast. For the same molecule, the growth in the assay on HCT-116 colon is 64.4%; in the assay on HCC-2998 colon, 84.3%; in the assay on KM12 colon, 59.8%.
Turning to `O=S(=O)(Nc1ccc(C2CC2)cc1)c1ccc(-c2cnc(C3CC3)o2)cc1`, the growth with SR leukemia was 31.1%; in the assay on OVCAR-8 ovarian it was 80.2%; in the assay on OVCAR-5 ovarian, 94.2%; in the assay on OVCAR-4 ovarian, 67.1%; in the assay with SK-OV-3 ovarian it was 87%; with IGROV1 ovarian it was 58.2%. Besides, the growth is 53.2% with OVCAR-3 ovarian; 69% with HS 578T breast; 47.7% in the assay on NCI/ADR-RES ovarian; 51.5% in the assay on T-47D breast; 76.3% with BT-549 breast; 33.8% in the assay with SW-620 colon. For the same molecule, the growth was 33.3% with MCF7 breast, 48.5% in the assay on HCT-116 colon, 91.1% in the assay with HCC-2998 colon and 48.3% in the assay with KM12 colon.
On to `C#C[C@]1(O)CC[C@H]2[C@@H]3CC=C4c5sc(-c6ccc(OC)cc6)nc5CC[C@]4(C)[C@H]3CC[C@@]21C`, for which the growth with SR leukemia was 23.5%; in the assay on OVCAR-8 ovarian, 84.6%; with OVCAR-5 ovarian, 71.2%; with OVCAR-4 ovarian it was 97.9%; in the assay with SK-OV-3 ovarian, 53.8%; with IGROV1 ovarian, 70.2%. Besides, the growth in the assay on OVCAR-3 ovarian was 83.2%; in the assay with HS 578T breast, 2.91% (active); in the assay on NCI/ADR-RES ovarian, 83.8%; in the assay with T-47D breast, 73.6%; in the assay with BT-549 breast it was 47%; in the assay with SW-620 colon, 51.3%. Also, the growth in the assay with MCF7 breast was 27.6%; in the assay with HCT-116 colon it was 59.9%; in the assay with HCC-2998 colon it was 90.1%; in the assay on KM12 colon it was 60%.
As to `COc1ccc(Oc2ccc(C3CC(c4cc(OC)c(OC)c(OC)c4)=NN3C(C)=O)cc2)cc1` (configuration not stated), the growth in the assay with SR leukemia is 35.7%; with OVCAR-8 ovarian it was 30.3%; in the assay on OVCAR-5 ovarian, 50.2%; in the assay on OVCAR-4 ovarian, 18%; in the assay with SK-OV-3 ovarian it was 50.9%; with IGROV1 ovarian, 19.7%. In addition, the growth is 25.1% in the assay with OVCAR-3 ovarian; 51.3% in the assay with HS 578T breast; 19.8% with NCI/ADR-RES ovarian; 9.08% (active) in the assay on T-47D breast; 45.5% in the assay on BT-549 breast; 46.9% in the assay on SW-620 colon. For the same molecule, the growth in the assay on MCF7 breast is 10.1%; with HCT-116 colon, 19.5%; with HCC-2998 colon it was 42.2%; with KM12 colon it was 27.5%.
`O=C(C[n+]1ccnc2ccccc21)c1ccc(O)c(O)c1`: the growth in the assay on SR leukemia was 7.3% (active); in the assay on OVCAR-8 ovarian, 48.4%; in the assay with OVCAR-5 ovarian, 70.5%; with OVCAR-4 ovarian it was 46.6%; in the assay on SK-OV-3 ovarian, 112%; with IGROV1 ovarian, 51.4%. Besides, the growth was 21.7% in the assay with OVCAR-3 ovarian; 94.4% with HS 578T breast; 57.2% in the assay with NCI/ADR-RES ovarian; 45% in the assay with T-47D breast; 51.7% with BT-549 breast; 24% in the assay on SW-620 colon. Moreover, the growth with MCF7 breast was 12.5%; with HCT-116 colon, 7.08% (active); in the assay on HCC-2998 colon, 81.2%; in the assay with KM12 colon, 82.3%.
In the case of `O=S(=O)(Nc1ccc(-c2nc(-c3cccc(O)c3)c(-c3ccnc(Br)c3)[nH]2)cc1)c1ccccc1`, the growth in the assay on SR leukemia was -9.8% (active); with OVCAR-8 ovarian, 9.98% (active); in the assay on OVCAR-5 ovarian it was 64.6%; in the assay on OVCAR-4 ovarian it was 9.17% (active); in the assay with SK-OV-3 ovarian, 54.7%; in the assay on IGROV1 ovarian, 42.1%. Besides, the growth in the assay on OVCAR-3 ovarian is 32.1%; in the assay on HS 578T breast, -0.856% (active); in the assay on NCI/ADR-RES ovarian, 61.1%; in the assay on T-47D breast it was 1.01% (active); in the assay on BT-549 breast, 51.9%; in the assay with SW-620 colon, 49.8%. In addition, the growth in the assay with HCT-116 colon is 27%; in the assay with HCC-2998 colon it was 32.4%; in the assay with KM12 colon it was 21.5%.
